Inconclusive results are not listed. The source made the active and inactive calls. Rule for the calls: active = hit-call score of the fitted dose curve at least 0.9, where 1 is the maximum; inconclusive = response in the unintended direction; inactive = score below 0.9.
How the values were obtained:
[1] = molecular target: human Peroxisome Proliferator-activated Receptor delta (PPARd), PPARD (gene 5467) (UniProt Q03181); assay: ATG_PPARd_TRANS: Attagene TRANS-FACTORIAL HepG2 Assay for human Peroxisome Proliferator-activated Receptor delta (PPARd) (AID 2283002)
Chain of human Peroxisome Proliferator-activated Receptor delta (PPARd), PPARD (gene 5467) (Q03181 whole entry, looked up, the tested form may be a part): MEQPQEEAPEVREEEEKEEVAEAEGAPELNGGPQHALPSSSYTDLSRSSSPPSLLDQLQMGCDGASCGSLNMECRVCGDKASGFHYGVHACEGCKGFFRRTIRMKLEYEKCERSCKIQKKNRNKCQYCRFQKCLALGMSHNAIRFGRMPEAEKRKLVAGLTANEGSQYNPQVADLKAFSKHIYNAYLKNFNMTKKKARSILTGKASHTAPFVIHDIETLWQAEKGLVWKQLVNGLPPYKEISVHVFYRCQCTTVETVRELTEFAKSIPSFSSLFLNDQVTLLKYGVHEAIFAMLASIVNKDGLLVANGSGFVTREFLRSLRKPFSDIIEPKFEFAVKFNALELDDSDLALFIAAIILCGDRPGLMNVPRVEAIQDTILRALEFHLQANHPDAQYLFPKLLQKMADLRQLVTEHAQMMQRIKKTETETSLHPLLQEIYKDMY
Summary of the method: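 Fluorescence from capillary electrophoresis of labelled RT-PCR reporter fragments gives the signal; DMSO sets baseline. Cells: HepG2 transiently carrying GAL4-UAS reporter units plus chimeric nuclear receptor-Gal4 proteins, exposed to chemicals for 24 h.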

[2] = molecular target: human Retinoic Acid Receptor beta (RARb), RARB (gene 5915) (UniProt P10826); assay: ATG_RARb_TRANS: Attagene TRANS-FACTORIAL HepG2 Assay for human Retinoic Acid Receptor beta (AID 2283004)
Chain of human Retinoic Acid Receptor beta (RARb), RARB (gene 5915) (P10826 whole entry, looked up, the tested form may be a part): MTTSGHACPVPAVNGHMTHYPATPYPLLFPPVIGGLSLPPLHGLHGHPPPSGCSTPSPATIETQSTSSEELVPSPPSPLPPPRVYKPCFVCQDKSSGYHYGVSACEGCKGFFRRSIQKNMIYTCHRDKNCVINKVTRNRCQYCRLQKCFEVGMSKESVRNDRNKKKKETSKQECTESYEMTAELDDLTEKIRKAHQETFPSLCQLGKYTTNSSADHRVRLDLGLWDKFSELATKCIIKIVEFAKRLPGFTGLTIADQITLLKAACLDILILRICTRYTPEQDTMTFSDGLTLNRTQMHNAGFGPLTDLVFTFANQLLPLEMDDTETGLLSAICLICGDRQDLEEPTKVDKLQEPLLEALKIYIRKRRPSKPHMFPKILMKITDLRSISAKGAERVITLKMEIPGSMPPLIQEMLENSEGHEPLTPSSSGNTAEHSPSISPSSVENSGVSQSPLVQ
Summary of the method: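 HepG2, transient MRTU transfection, NR–Gal4 chimera, 24 h treatment; RT-PCR plus CE fluorescence detection of reporter mRNA; gain of signal vs DMSO.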

[3] = molecular target: Retinoic acid receptor alpha (Homo sapiens) (UniProt P10276); assay: ATG_RARa_TRANS: Attagene TRANS-FACTORIAL HepG2 Assay for human Retinoic Acid Receptor alpha (RARa) (AID 2283005)
Summary of the method: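 HepG2 transiently transfected with multiplex GAL4-UAS reporter units including a human RARa–GAL4 chimera; 24 h compound exposure. Reporter mRNA quantified by RT-PCR, 6-FAM labeling and capillary electrophoresis; gain of signal versus DMSO.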

[4] = molecular target: Nuclear receptor subfamily 1 group I member 2 (Homo sapiens) (UniProt O75469); assay: ATG_PXR_TRANS: Attagene TRANS-FACTORIAL HepG2 Assay for human Pregnane X Receptor (PXR) (AID 2283008)
Chain of Nuclear receptor subfamily 1 group I member 2 (Homo sapiens) (O75469 whole entry, looked up, the tested form may be a part): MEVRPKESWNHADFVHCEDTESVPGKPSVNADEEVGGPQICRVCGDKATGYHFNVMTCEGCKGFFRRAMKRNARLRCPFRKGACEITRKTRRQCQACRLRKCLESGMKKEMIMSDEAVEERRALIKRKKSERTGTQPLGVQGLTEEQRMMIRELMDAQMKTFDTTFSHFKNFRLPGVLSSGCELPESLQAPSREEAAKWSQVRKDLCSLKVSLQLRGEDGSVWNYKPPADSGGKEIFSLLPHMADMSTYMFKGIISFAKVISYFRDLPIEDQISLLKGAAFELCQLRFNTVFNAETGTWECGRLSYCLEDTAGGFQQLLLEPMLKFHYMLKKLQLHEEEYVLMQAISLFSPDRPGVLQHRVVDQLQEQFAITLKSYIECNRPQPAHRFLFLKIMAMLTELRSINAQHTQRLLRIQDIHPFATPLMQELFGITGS
Summary of the method: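 Trans-factorial format: exogenous NR-Gal4 fusion activity, not endogenous factor, in transfected human HepG2 liver cells. After 24 h dosing, RNA isolated, reverse-transcribed, amplified and resolved by capillary electrophoresis; induction scored versus DMSO.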

[5] = molecular target: human Retinoic Acid Receptor gamma (RARg), RARG (gene 5916) (UniProt P13631); assay: ATG_RARg_TRANS: Attagene TRANS-FACTORIAL HepG2 Assay for human Retinoic Acid Receptor gamma (RARg) (AID 2283009)
Chain of human Retinoic Acid Receptor gamma (RARg), RARG (gene 5916) (P13631 whole entry, looked up, the tested form may be a part): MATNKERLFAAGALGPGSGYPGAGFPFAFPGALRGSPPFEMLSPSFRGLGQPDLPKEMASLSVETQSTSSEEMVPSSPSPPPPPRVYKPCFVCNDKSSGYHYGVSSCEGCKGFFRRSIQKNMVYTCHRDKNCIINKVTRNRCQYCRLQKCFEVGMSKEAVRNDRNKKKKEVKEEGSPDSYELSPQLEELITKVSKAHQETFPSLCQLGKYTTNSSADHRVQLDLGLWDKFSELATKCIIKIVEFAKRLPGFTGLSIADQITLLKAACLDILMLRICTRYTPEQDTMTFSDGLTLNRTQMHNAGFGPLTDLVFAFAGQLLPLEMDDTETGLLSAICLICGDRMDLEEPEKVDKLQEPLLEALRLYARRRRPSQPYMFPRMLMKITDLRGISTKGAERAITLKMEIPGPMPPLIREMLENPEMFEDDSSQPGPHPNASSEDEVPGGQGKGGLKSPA
Summary of the method: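 Gain-of-signal relative to DMSO is reported from fluorescent capillary electrophoresis of RT-PCR reporter products. These came from HepG2 cells expressing transfected RARg-GAL4 chimeras with UAS reporters, harvested 24 h after dosing.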

[6] = molecular target: Retinoic acid receptor RXR-alpha (Homo sapiens) (UniProt P19793); assay: ATG_RXRa_TRANS: Attagene TRANS-FACTORIAL HepG2 Assay for human Retinoid X Receptor alpha (RXRa) (AID 2283012)
Chain of Retinoic acid receptor RXR-alpha (Homo sapiens) (P19793 whole entry, looked up, the tested form may be a part): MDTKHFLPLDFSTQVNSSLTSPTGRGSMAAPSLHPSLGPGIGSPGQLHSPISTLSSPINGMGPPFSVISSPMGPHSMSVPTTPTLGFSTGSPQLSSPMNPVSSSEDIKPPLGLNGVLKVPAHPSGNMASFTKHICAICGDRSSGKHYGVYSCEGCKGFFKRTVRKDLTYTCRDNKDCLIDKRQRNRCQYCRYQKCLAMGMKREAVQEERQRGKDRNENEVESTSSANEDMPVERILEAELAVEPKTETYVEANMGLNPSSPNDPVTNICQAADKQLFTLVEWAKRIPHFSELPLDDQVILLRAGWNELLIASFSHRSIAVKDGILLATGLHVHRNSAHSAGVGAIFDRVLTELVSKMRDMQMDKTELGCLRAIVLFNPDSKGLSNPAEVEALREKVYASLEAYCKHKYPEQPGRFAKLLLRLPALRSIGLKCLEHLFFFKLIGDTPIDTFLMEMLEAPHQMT
Summary of the method: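 Chimeric NR-GAL4 trans-activation in HepG2, 24 h treatment; reporter transcripts quantified by fluorescence on capillary electrophoresis, analysed for upward change from DMSO.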

[7] = molecular target: human Retinoid X Receptor beta (RXRb), RXRB (gene 6257) (UniProt P28702); assay: ATG_RXRb_TRANS: Attagene TRANS-FACTORIAL HepG2 Assay for human Retinoid X Receptor beta (RXRb) (AID 2283013)
Chain of human Retinoid X Receptor beta (RXRb), RXRB (gene 6257) (P28702 whole entry, looked up, the tested form may be a part): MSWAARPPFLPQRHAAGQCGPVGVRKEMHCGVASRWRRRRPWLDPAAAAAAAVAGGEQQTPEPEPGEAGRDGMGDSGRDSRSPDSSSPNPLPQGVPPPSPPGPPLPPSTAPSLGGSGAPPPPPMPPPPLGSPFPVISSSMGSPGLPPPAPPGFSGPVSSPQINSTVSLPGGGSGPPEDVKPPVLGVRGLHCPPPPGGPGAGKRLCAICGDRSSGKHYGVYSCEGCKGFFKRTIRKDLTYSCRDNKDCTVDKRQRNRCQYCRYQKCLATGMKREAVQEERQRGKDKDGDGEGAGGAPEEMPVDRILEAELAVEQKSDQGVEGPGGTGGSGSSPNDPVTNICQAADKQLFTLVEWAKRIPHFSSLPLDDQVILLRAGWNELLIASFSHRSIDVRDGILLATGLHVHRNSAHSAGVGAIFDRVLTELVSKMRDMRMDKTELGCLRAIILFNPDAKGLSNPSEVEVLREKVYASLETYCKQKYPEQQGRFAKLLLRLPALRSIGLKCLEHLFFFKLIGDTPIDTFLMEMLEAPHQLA
Summary of the method: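 After a 24 h incubation with test chemical, transfected HepG2 cells carrying NR-Gal4 fusions and GAL4-UAS reporter transcription units yield RNA whose reporter cDNA is FAM-labelled, HpaI-cut and sized by capillary electrophoresis; increases over DMSO are scored.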

[8] = molecular target: human Thyroid Receptor alpha (THRa1), THRA (gene 7067) (UniProt P10827); assay: ATG_THRa1_TRANS: Attagene TRANS-FACTORIAL HepG2 Assay for human Thyroid Receptor alpha (THRa1) (AID 2283014)
Chain of human Thyroid Receptor alpha (THRa1), THRA (gene 7067) (P10827 whole entry, looked up, the tested form may be a part): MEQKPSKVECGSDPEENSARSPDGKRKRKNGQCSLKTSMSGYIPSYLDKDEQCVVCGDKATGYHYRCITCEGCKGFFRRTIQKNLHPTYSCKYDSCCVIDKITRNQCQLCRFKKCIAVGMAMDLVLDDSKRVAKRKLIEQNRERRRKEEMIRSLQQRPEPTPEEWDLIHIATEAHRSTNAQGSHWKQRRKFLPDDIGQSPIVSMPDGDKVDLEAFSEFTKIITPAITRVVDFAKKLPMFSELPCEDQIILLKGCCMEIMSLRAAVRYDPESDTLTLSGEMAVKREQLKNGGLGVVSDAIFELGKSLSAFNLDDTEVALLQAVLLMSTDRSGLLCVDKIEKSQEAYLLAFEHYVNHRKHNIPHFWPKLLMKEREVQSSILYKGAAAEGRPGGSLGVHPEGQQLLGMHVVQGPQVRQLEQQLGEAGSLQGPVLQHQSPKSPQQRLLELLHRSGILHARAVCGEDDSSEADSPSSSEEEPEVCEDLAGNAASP
Summary of the method: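 First, HepG2 cells receive multiple GAL4-UAS reporter units and the chimeric receptor. They are then dosed for 24 h, after which RNA is reverse-transcribed, amplified, labelled, HpaI-cut and sized by capillary electrophoresis; gain relative to DMSO is scored.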

[9] = molecular target: Peroxisome proliferator-activated receptor gamma (Homo sapiens) (UniProt P37231); assay: ATG_PPARg_TRANS: Attagene TRANS-FACTORIAL HepG2 Assay for human Peroxisome Proliferator-activated Receptor-gamma (PPARg) (AID 2283007)
Summary of the method: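 Twenty-four hours after chemical dosing of transiently transfected HepG2 cells, isolated RNA was converted to cDNA, reporter sequences amplified and 6-FAM-labelled, then HpaI-digested and analysed by capillary electrophoresis. Signal increase against DMSO was fitted.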

[10] = molecular target: human RAR-related Orphan Receptor beta (RORb), RORB (gene 6096) (UniProt Q92753); assay: ATG_RORb_TRANS: Attagene TRANS-FACTORIAL HepG2 Assay for human RAR-related Orphan Receptor beta (RORb) (AID 2283010)
Chain of human RAR-related Orphan Receptor beta (RORb), RORB (gene 6096) (Q92753 whole entry, looked up, the tested form may be a part): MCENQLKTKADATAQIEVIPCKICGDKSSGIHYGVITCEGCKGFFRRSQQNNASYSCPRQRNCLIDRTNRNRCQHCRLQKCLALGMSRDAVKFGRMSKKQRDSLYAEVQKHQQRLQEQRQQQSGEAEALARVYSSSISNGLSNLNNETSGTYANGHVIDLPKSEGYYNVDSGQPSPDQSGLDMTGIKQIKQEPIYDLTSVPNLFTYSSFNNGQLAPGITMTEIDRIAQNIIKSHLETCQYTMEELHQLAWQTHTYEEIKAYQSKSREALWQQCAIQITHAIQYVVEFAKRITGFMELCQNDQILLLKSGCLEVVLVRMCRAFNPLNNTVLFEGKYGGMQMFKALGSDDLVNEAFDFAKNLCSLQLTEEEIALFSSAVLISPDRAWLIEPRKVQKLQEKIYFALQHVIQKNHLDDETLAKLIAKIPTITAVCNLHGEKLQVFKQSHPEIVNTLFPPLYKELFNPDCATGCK
Summary of the method: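 Multiplexed transcription-factor reporter assay: HepG2 cells transiently carrying NR-Gal4/GAL4-UAS constructs, 24 h treatment, mRNA quantified by RT-PCR plus capillary electrophoresis fluorescence; activity scored as induction over DMSO.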

[11] = molecular target: human Peroxisome Proliferator-activated Receptor alpha (PPARa), PPARA (gene 5465) (UniProt Q07869); assay: ATG_PPARa_TRANS: Attagene TRANS-FACTORIAL HepG2 Assay for human Peroxisome Proliferator-activated Receptor alpha (PPARa) (AID 2283001);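 for AC50: potency for gain of reporter signal over DMSO so agonist or activator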
Chain of human Peroxisome Proliferator-activated Receptor alpha (PPARa), PPARA (gene 5465) (Q07869 whole entry, looked up, the tested form may be a part): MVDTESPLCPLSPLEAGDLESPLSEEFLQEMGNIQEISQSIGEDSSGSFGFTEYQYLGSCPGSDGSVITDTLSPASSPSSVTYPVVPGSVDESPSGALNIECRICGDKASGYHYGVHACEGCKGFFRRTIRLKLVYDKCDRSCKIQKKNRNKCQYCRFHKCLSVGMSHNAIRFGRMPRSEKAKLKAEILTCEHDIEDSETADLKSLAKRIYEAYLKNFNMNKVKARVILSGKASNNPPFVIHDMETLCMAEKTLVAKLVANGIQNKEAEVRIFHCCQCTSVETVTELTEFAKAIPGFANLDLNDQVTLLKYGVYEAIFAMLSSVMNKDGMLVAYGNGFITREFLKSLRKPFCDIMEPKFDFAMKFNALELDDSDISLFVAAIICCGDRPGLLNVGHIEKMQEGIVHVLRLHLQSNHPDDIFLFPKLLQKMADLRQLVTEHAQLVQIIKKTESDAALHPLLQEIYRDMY
Summary of the method: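 Transient HepG2 transfection, GAL4-UAS reporters, NR-Gal4 chimeras; 24 h compound exposure. Readout: reporter transcripts by RT-PCR, 6-FAM primer extension, HpaI digest, capillary electrophoresis. Positive direction vs DMSO baseline.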

[12] = molecular target: human RAR-related Orphan Receptor gamma (RORg), RORC (gene 6097) (UniProt P51449); assay: ATG_RORg_TRANS: Attagene TRANS-FACTORIAL HepG2 Assay for human RAR-related Orphan Receptor gamma (RORg) (AID 2283011)
Chain of human RAR-related Orphan Receptor gamma (RORg), RORC (gene 6097) (P51449 whole entry, looked up, the tested form may be a part): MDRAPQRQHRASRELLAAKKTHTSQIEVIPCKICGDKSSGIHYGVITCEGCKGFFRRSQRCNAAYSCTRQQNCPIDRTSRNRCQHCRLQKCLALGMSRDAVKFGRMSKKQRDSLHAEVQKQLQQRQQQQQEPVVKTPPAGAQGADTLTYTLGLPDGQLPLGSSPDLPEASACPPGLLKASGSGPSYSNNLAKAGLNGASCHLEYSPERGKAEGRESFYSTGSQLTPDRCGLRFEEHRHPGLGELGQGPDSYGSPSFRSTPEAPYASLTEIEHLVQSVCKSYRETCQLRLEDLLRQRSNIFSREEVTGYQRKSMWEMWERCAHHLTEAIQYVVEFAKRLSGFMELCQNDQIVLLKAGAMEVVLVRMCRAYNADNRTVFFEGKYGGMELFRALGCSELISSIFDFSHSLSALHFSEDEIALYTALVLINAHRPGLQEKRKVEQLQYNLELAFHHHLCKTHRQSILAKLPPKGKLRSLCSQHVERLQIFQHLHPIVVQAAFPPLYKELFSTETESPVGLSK
Summary of the method: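 Activity is scored as increase in GAL4-UAS reporter mRNA over DMSO, detected by fluorescent RT-PCR and capillary electrophoresis in HepG2 cells transiently expressing a RORg-Gal4 chimera, 24 h after dosing.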

Measured: AC50

CC(=O)CC(C)(C)C1CCCCC1
inactive: [1] | [2] | [3] | [4] | [5] | [6] | [7] | [8]

OC[C@H]1O[C@@H](O[C@H]2[C@H](O)[C@@H](O)[C@H](O)O[C@@H]2CO)[C@H](O)[C@@H](O)[C@H]1O
inactive: [1] | [2] | [9] | [4] | [10] | [6] | [7]

CCCCCCOC(C)=O
inactive: [1] | [9]

CCCCOCCOCCOCCO
inactive: [1] | [2] | [9] | [6] | [7] | [8]

CCCCCC1CCC(=O)O1 (stereo not drawn)
inactive: [11] | [4] | [6] | [7]

NCCN1CCNCC1
active: [7] 25.3 µM
inactive: [1] | [2] | [9] | [4] | [5] | [10] | [12]

CC12CCC(C1)C(C)(C)C2O (stereo not drawn)
inactive: [1] | [2] | [12] | [6] | [7]

CCCCCCCCCO
inactive: [11] | [9] | [6] | [7]

CCCOC(=O)CC
inactive: [11] | [9] | [10] | [6] | [7]

C=CCCCCCCCCC(=O)OCC
inactive: [11] | [4] | [6] | [8]
active: [9] 55.9 µM | [7] 100 µM

[Cl][Dy]([Cl])[Cl]
inactive: [11] | [4] | [6] | [7]

C=C(C)CCCC(C)CCO (stereo not drawn)
active: [9] 41.9 µM
inactive: [11] | [6] | [7] | [8]

CCCCCCCC(=O)N(C)C
inactive: [1] | [9] | [4] | [5] | [6] | [8]

C=C(C)C(=O)OCCOCCOC(=O)C(=C)C
inactive: [11] | [9] | [4] | [6] | [7]

CC(CO)c1ccccc1 (stereo not drawn)
inactive: [11] | [12] | [7] | [8]

CC(O)COCC(C)O (stereo not drawn)
inactive: [11] | [4] | [12] | [6]

N=C1N=C(N)c2ccccc21
active: [11] 173 µM
inactive: [9] | [10] | [12] | [6] | [7] | [8]

COc1ccc(C(C)=O)cc1
inactive: [11] | [9] | [10] | [12] | [6]

Nc1ccc(O)c(N)c1
inactive: [11] | [9] | [7]

CC(C)C(=O)OCC=Cc1ccccc1
inactive: [1] | [9] | [10] | [12] | [6]
active: [4] 22.1 µM

[Cu+]
inactive: [1] | [2] | [3] | [9] | [4] | [5] | [10] | [12] | [6] | [8]

CC(C)(C)C1CCC(O)CC1 (stereo not drawn)
inactive: [1] | [9] | [4] | [10] | [6] | [7] | [8]

CC/C=C\C#N
inactive: [1] | [9] | [4] | [8]

CC(O)CNCC(C)O (stereo not drawn)
inactive: [1] | [9] | [10] | [12] | [6] | [7]

CC1(C)CC(=O)CC(C)(C)N1
inactive: [1] | [9] | [4] | [12]

CCCCCC(=O)O[C@]1(C(C)=O)CC[C@H]2[C@@H]3CCC4=CC(=O)CC[C@]4(C)[C@H]3CC[C@@]21C
inactive: [1] | [6]
active: [9] 3.22 µM | [4] 0.313 µM

CCOC(=O)CC(C)C
inactive: [1] | [9] | [12] | [6] | [8]

Cc1cccc(O)c1
inactive: [1] | [9] | [10] | [12]

CC(=O)OC/C=C(C)/C=C/C=C(C)/C=C/C1=C(C)CCCC1(C)C
active: [9] 27.3 µM | [4] 0.418 µM
inactive: [1] | [6]

COc1ccccc1O
inactive: [1] | [9] | [4] | [10] | [12] | [8]

CC(=O)C1=C(C)[C@@H]2C[C@@]3(C1)[C@H](C)CC[C@H]3C2(C)C
active: [9] 100 µM | [4] 2.1 µM | [7] 21.4 µM
inactive: [1] | [6] | [8]

CCCc1ccc(O)cc1
inactive: [1] | [9] | [4] | [12] | [6] | [7]

CN(C)c1ccc(C=O)cc1
inactive: [1] | [9] | [4] | [12] | [6] | [7] | [8]

CC(C)=CC(=O)O
inactive: [1] | [9] | [4] | [6]

C[N+](C)(C)CCO
inactive: [1] | [9] | [4] | [12] | [6]

O=c1cc(-c2ccc(O)cc2)oc2cc(O)cc(O)c12
active: [9] 18.2 µM
inactive: [1] | [5] | [6] | [7]

CN(C)CCC=C1c2ccccc2CCc2ccccc21
inactive: [1] | [9] | [12] | [6] | [8]
active: [4] 24 µM

[O-]/[N+](=N\O)c1ccccc1
inactive: [1] | [4] | [12] | [7]
active: [9] 16.6 µM

CCCCCCCOC(C)=O
inactive: [1] | [9] | [4] | [6] | [7] | [8]

CCCCCCCCCCO[C@@H]1O[C@H](CO)[C@@H](O)[C@H](O)[C@H]1O
inactive: [1] | [9] | [5] | [7]

CC/C=C\CCOC(C)OCC (stereo not drawn)
inactive: [1] | [9] | [10] | [6]

CC(C)(C)c1ccc(S)cc1
inactive: [1] | [9] | [4] | [12] | [7]

Cc1cc(O)c(C)c(C)c1O
inactive: [1] | [10] | [12] | [6] | [7]
active: [9] 32.4 µM | [4] 22 µM

From PubChem BioAssay (EPA / NIEHS)
